Assay outcomes as filed in PubChem.
Most compounds without a hit are left out; they make up all but 9% or so of the library.
ALDH1A1 inh: blocks purified human ALDH1A1 activity; P00352; actives 7.3% (n = 220,000); Purified ALDH1A1, NADH fluorescence, propionaldehyde substrate; Potency, µM (titrated, usually from 75.3 µM), for inactives: top-dose activity, negative = inhibition, usual class: inhibitors; active = well fitted inhibition curve with a large enough effect, not every such curve was filed as active; inconclusive = small, poorly fitted or top-dose-only effect, or another doubt; inactive = no such curve, though single readings can be large or run the other way;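 note: plate controls were no enzyme wells and a reference inhibitor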
HTT cytoprotect: Huntington cell model cytoprotection by ATP luminescence; actives 0.14% (n = 230,000); PC12 HTT-Q103 induced, cytoprotection, ATP luminescence, 40 h; AID 1471; Potency, µM (highest dose often 56.4 µM), without a hit: cytoprotection (ATP increase), most hits filed as activators; note: % of control where 0% means no effect; nearly all actives have a fitted effect of over 45% in size
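PC12 cells stably carrying ecdysone-inducible Htt exon 1 (Q103)–GFP were induced with 100 nM tebufenozide (final) alongside library compounds in a dose series. Cytoprotection was scored as retained ATP by ATPlite luminescence.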
HttQ103 aggreg: mutant huntingtin aggregation inhibition; AID 1688; PC12 HttQ103-GFP aggregates, Acumen cytometry, 40 h; Potency, µM (doses to about 46.1 µM), inactives show top-dose activity change, negative = inhibition, most hits filed as inhibitors; actives 1.1% (n = 220,000); note: % is set by controls: 0 for no effect and ±100 for the full control effect; nearly all actives have a fitted effect of over 60% in size
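Quantitative HTS on tebufenozide-induced (100 nM) PC12 cells stably expressing polyQ103 Huntingtin exon 1–GFP. Reduction of bright GFP aggregates, detected by laser scanning cytometry after lysis, identified actives across the titration.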
Luc counter: counter-screen: inhibitors of Kinase-Glo firefly luciferase; Q27757; Kinase-Glo luciferase, ATP luminescence, 8 min; Potency, µM (series often up to 38.3 µM), without a hit: at the top dose activity change, negative = inhibition, actives largely listed as inhibitors; actives 0.28% (n = 200,000); note: % is set by controls: 0 for no effect and ±100 for the full control effect; nearly all actives have a fitted effect of over 60% in size
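Substrate mix (final 50 mM imidazole pH 7.2, 50 mM KCl, 7 mM MgCl2, 10 uM ATP, 0.01% Tween 20, 0.05% BSA) plus pin-tool compound, then Kinase-Glo detection mix; 8 min ambient, luminescence read.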
Lamin A splicing: LMNA splicing modulation; HeLa LMNA splicing GFP/RFP minigene ratio, 48 h; Potency, µM (highest dose often 46.1 µM), for inactives: at the highest dose ratio change, negative = inhibition, hits mostly inhibitors; actives 0.01% (n = 200,000); AID 1487; active = well fitted inhibition curve with a large enough effect in the signal ratio, with a control signal flat, not every such curve was filed as active; inconclusive = small, poorly fitted or top-dose-only effect, or effect the other way, or a change in a side signal; the % refers to the signal ratio; note: % is set by controls: 0 for no effect and ±100 for the full control effect
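Read-out is the ratio of GFP to DsRed2 object intensity, acquired by 488 nm laser-scanning cytometry on HeLa lamin A-EGFP minigene reporter cells. Compound incubation 48 hrs at 37 °C in Opti-MEM with 2% FBS; DMSO 0.5% final.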
HPGD inh: blocks human HPGD enzyme activity; purified HPGD, NADH fluorescence kinetic, PGE2 substrate; Potency, µM, inactives show at the top dose activity change, negative = inhibition, usual class: inhibitors; actives 4.3% (n = 150,000); AID 894; active = well fitted inhibition curve with a large enough effect, not every such curve was filed as active; inconclusive = small, poorly fitted or top-dose-only effect, or another doubt; inactive = no such curve, though single readings can be large or run the other way; note: % is set by controls: 0 for no effect and ±100 for the full control effect
Target sequence (P15428 whole entry, looked up): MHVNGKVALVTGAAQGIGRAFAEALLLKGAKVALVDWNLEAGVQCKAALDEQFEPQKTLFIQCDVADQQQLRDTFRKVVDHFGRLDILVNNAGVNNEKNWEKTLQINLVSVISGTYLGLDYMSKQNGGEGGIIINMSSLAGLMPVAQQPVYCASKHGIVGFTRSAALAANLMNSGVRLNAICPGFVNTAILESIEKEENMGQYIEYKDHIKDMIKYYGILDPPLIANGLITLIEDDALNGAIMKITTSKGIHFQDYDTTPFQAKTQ
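20 nM HPGD preincubated 15 min at room temperature with compound in 50 mM Tris-HCl pH 8, 0.01% Tween 20. Started with 1 mM NAD+ and 30 uM prostaglandin E2; NADH fluorescence (360/450 nm) read 5 times over 30-s intervals, last minus first.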
* hit, by the source's call; [ ] = dose if it differs, or a comment. Unless noted, calls come from the whole dose curve; as a rule, active = well fitted curve in the direction sought with a large enough effect; inconclusive = small, poorly fitted or top-dose-only effect, or another doubt; inactive = no such curve, though single readings can be large; an effect the other way counts as inactive or inconclusive. Potency is the fitted concentration of half-maximal effect.

CC(C)CC(=O)Nc1ccc2nc(SCC(=O)N3CCCC3)sc2c1 was read as Lamin A splicing 9%[46 µM].
For CCOC(=O)C1CCN(C(=O)CCc2c(C)nc3c(-c4ccc(F)cc4)c(C)nn3c2C)CC1 the results were ALDH1A1 inh 9%, HTT cytoprotect -10%, HttQ103 aggreg -5%, Luc counter -1%, Lamin A splicing 5% and HPGD inh -2%.
`Cc1cc(C)cc(-n2cnc3cc(C(=O)O)ccc32)c1` gave ALDH1A1 inh -5%, HTT cytoprotect -2%, HttQ103 aggreg -4%, Luc counter -3%, Lamin A splicing 4% and HPGD inh 16µM*.
For CC(=O)N1CCCc2cc(S(=O)(=O)Nc3ccc4c(c3)OCO4)ccc21 the results were ALDH1A1 inh inconclusive, HTT cytoprotect 5%[10 µM], HttQ103 aggreg -12%, Luc counter -2%, Lamin A splicing -15% and HPGD inh -12%.
For O=[N+]([O-])c1cccc(/C=N/n2c(COc3ccccc3)n[nH]c2=S)c1 the results were ALDH1A1 inh inconclusive, HTT cytoprotect 22%, HttQ103 aggreg 7%, Luc counter 5%, Lamin A splicing -2%[0.0737 µM] and HPGD inh 4µM*.
Screening O=C(CCS(=O)(=O)c1cccc2nonc12)N1CCN(c2ccc(F)cc2)CC1 returned ALDH1A1 inh inconclusive, HTT cytoprotect -19%[10 µM], HttQ103 aggreg -19%, Luc counter 2%, Lamin A splicing -17% and HPGD inh -12%.
CCOCC(=O)Nc1nc2ccc(S(C)(=O)=O)cc2s1 was read as ALDH1A1 inh 18µM*, HTT cytoprotect -11%, HttQ103 aggreg 4%, Luc counter -11%, Lamin A splicing 2% and HPGD inh -26%.
Screening Cc1ccccc1-c1cc(C(=O)Nc2sc(C(=O)OC(C)C)c(C)c2C#N)c2ccccc2n1 returned ALDH1A1 inh 8.9µM*, HTT cytoprotect -38%, HttQ103 aggreg 4.5µM*, Luc counter -7%, Lamin A splicing inconclusive and HPGD inh 16µM*.
Screening Cc1ccc2c(c1)/C(=C/c1ccco1)C(=O)N2 returned ALDH1A1 inh inconclusive, HTT cytoprotect 6%, HttQ103 aggreg -25% and Luc counter 2%.
